High-throughput results: PubChem, several laboratories
Rows were chosen to be rich in hits. Some 1.3% of all compounds tested hit in one or more screens of this group.
S1P2 ag – S1P2 (human) receptor agonism; AID 729; O95136; hit rate 0.46% among 97,000; S1P2-expressing cell line, agonist reporter read-out; activation, % at 4.5 µM; in the data active = activation above about 16%;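 also: 0% = vehicle low control and 100% = maximal reference agonist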
Target sequence (O95136 whole entry, looked up): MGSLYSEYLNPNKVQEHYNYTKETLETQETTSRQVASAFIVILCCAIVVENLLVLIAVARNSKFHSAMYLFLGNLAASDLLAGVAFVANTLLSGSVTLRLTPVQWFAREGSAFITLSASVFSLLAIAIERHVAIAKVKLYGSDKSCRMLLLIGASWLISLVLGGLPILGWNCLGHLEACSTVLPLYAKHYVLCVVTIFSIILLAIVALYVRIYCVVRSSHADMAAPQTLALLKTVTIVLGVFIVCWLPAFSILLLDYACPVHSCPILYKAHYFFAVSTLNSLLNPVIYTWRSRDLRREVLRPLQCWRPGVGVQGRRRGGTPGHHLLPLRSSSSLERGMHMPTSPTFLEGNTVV
S1P2 antag – S1P2 (human) receptor antagonism; O95136; cell-based S1P2 antagonist assay, inhibition at 5 uM; inhibition, % at 5 µM; AID 736; hit rate 0.21% among 97,000; in the data active = inhibition above about 45%;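 also: CRE beta-lactamase reporter cells expressing human S1P2 stimulated with S1P; 0% = agonist at EC80 alone and 100% = agonist plus reference antagonist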
Phagocytosis inh – blocks phagocytosis by macrophages | AID 1029 | J774A.1 macrophage IgG-bead phagocytosis, imaging | inhibition, % at 5 µM | hit rate 0.07% among 110,000;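 active = inhibition above the mean of the plate negative controls plus 5 SD, cut at about 13% in these data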;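 also: phagocytic index as fraction of beads internalized from green versus red external bead signal; plate controls were DMSO negative control for no effect and cytochalasin-D positive control for full effect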
GALR2 agonist – activates the human galanin receptor 2. O43603. GALR2-expressing cells, agonist activation read-out. activation, % (concentration not given with the values). hit rate 0.48% among 140,000; in the data active = activation above about 5%, passing the limit was not always enough;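 also: 0% = vehicle buffer wells and 100% = reference agonist at full effect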
Target sequence (O43603 whole entry, looked up): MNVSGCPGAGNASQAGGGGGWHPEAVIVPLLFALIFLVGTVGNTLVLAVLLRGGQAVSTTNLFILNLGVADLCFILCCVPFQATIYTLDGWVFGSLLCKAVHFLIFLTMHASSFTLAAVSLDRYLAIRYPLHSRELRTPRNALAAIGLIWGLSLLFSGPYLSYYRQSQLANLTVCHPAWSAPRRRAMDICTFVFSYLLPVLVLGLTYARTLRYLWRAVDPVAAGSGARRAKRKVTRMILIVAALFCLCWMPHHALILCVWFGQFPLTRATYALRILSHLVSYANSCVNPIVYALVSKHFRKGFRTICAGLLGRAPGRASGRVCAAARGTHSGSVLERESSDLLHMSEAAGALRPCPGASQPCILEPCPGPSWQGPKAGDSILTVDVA
GALR2 antag – blocks the human galanin receptor 2; O43603; GALR2-expressing cells, antagonist mode; inhibition, % at 4 µM; hit rate 0.39% among 140,000; AID 828; in the data active = inhibition above about 27%;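 also: cells stimulated with galanin 1-16 at roughly its EC80; 0% = agonist challenge control and 100% = basal control without agonist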
Numbers without * were called inactive; nt = not tested or not shown; [ ] = remark or other dose.

SMILES | S1P2 ag | S1P2 antag | Phagocytosis inh | GALR2 agonist | GALR2 antag
O=C(Cn1cnc2c(nnn2Cc2ccccc2F)c1=O)NCc1ccco1 | 0.5 | 9.9 | nt | 1.0 | -14.2
Cc1ccc2nc(/C(C#N)=C\c3ccc(Oc4ccc([N+](=O)[O-])cn4)cc3)[nH]c2c1 | nt | nt | 2.8 | 1.7 | 12.7
O=C(N/N=C\c1cc(Cl)ccc1O)c1ccc(S(=O)(=O)N2CCCCC2)cc1 | nt | nt | nt | 6.9* | 15.4
CNC(=O)c1cc2c(=O)n3cc(C)ccc3nc2n(C(C)C)c1=N | 17.8* | -18.3 | -0.5 | 16.2* | -0.4
O=C(Cn1cc(C(F)(F)F)cc(Cl)c1=O)Nc1cc(S(=O)(=O)N2CCOCC2)ccc1Cl | nt | nt | -12.4 | -1.4 | 0.7
CCOC(=O)c1sc2nc(C3CC3)cc(-c3ccc(OC)cc3)c2c1N | 3.8 | 12.6 | -1.7 | -1.0 | -8.4
O=C(COc1ccc(Cl)cc1Br)NNC(=O)C(=O)N1CCCCC1 | -4.9 | -11.7 | -1.1 | 21.1* | 3.2
CON(C)c1nc(OCC#N)nc(N(C)C)n1 | nt | nt | -13.3 | -1.1 | 10.2
CCOC(=O)c1ccc2[nH]c(C)c(CCC(C)=O)c(=O)c2c1 | 0.4 | 13.1 | -0.8 | -1.6 | -9.4
Cc1nc(SCc2nc3ccccc3[nH]2)c2oc3ccccc3c2n1 | 23.2* | -35.3 | nt | -0.9 | 0.9
Cc1cc(Nc2ccc(Cl)cc2)nc(NCc2ccccc2)n1 | nt | nt | -5.0 | 2.8 | 12.2
Cc1ccc2nc(/C(C#N)=C\c3cc(C)n(-c4cccc([N+](=O)[O-])c4)c3C)[nH]c2c1 | 16.9* | -40.0 | -1.7 | 2.3 | -2.9
CCCCN1CCc2c([nH]c3c(C)cccc23)C1=O | nt | nt | -0.5 | -1.1 | 14.3
C=CCc1ccccc1OCC(=O)N/N=C/c1ccc(OC(C)=O)cc1OC(C)=O | nt | nt | 0.9 | -1.1 | -3.9
CCCCOC(=O)C(C#N)c1nc2ccccc2nc1N1CCOCC1 (configuration not stated) | -3.2 | -11.1 | -1.4 | -1.6 | 4.1
COc1cc2c(cc1OC)-c1cc(Nc3ccc4c(c3)OCCO4)nc(=O)n1CC2 | 20.3* | -50.7 | 0.5 | -2.2 | -11.8
COc1ccc(N=c2oc3cc(O)ccc3cc2C(=O)NCC2CCCO2)cc1 (configuration not stated) | 18.1* | -43.2 | -0.8 | 15.6* | -25.8
O=C(Cn1cc(C(F)(F)F)ccc1=O)N/N=C/c1ccc(Cl)cc1 | nt | nt | -7.5 | -0.4 | 2.0
O=C(O)C(=O)Cc1c[nH]c2ccccc12 | nt | nt | nt | -1.0 | 18.7
CC1(C)CC(=O)C(C=Nc2ccc(O)cc2)=C(O)C1 | -10.6 | 10.2 | -1.0 | -0.8 | -0.1
COc1ccccc1-c1cc(C(F)(F)F)nc(S(=O)(=O)CCCC(=O)O)n1 | -7.2 | -9.1 | 0.9 | -2.5 | -8.7
Cc1c(NC(=O)c2cccnc2C(=O)O)cccc1C(=O)O | nt | nt | -2.3 | -1.2 | -3.4
Cn1c(C(=O)N2CCN(c3ncccn3)CC2)cc2c(=O)n(C)c3ccccc3c21 | 1.2 | -3.5 | 0.4 | -1.8 | -7.9
Cn1c(C(=O)N2CCCC2)cc2c(=O)n(C)c3ccccc3c21 | 21.2* | -25.5 | -1.0 | -1.1 | -15.1
CCCc1nn(-c2cc(Cl)ccc2OC)c2c1C(=O)CCC2 | 59.1* | -22.8 | nt | 0.9 | -5.2
SMILES | S1P2 ag | S1P2 antag | Phagocytosis inh | GALR2 agonist | GALR2 antag
Cc1ccc2sc(NC(=O)c3ccc(N4C(=O)CCC4=O)cc3)nc2c1C | nt | nt | nt | 6.7* | -3.0
O=C(Nc1ccc2c(c1)OCO2)c1cnn2cccnc12 | -1.4 | 14.4 | -1.5 | 374.0* | 19.0
Cc1ccc(C)c(NC(=S)NC(NC(=O)Cc2cccc3ccccc23)C(Cl)(Cl)Cl)c1 (configuration not stated) | 26.0* | 18.2 | nt | 1.1 | -0.1
Nc1c(C(=O)NCc2ccc(F)cc2)c2nc3ccccc3nc2n1CCCN1CCOCC1 | 44.8* | -70.5 | 0.2 | 41.1* | -42.6
O=C(CSc1ccc2ccccc2n1)Nc1nsc(-c2ccc(Cl)cc2)n1 | nt | nt | 31.0*[artifact] | -0.6 | -3.7
CCCCn1c(NC(=O)CC)c(C#N)c2nc3ccccc3nc21 | -1.6 | 8.7 | -1.1 | 0.1 | 2.2
CCN(CC)c1nc(C#N)cc(-c2ccc(OC)cc2)n1 | 19.2* | -21.7 | -0.4 | 0.8 | -9.0
Cc1ccc(NC(=O)c2ccc(CN3CCc4ccccc4C3)cc2)cc1 | -3.7 | -7.2 | -1.9 | -1.4 | -5.8
CC(C)OCCCn1c(=NC(=O)c2ccncc2)c(C#N)cc2c(=O)n3ccccc3nc21 | 40.6* | -54.0 | -0.5 | 11.9* | -22.9
N=c1c2c(-c3ccccc3)c(-c3ccccc3)n(Cc3ccco3)c2ncn1Cc1ccco1 | nt | nt | -1.5 | 5.2* | -1.6
Cc1ccc(S(=O)(=O)N2CC3(C)CN(S(=O)(=O)c4ccc(C)cc4)CC(C)(C2)C3O)cc1 (configuration not stated) | nt | nt | 0.5 | 5.0* | 9.8
C=CCSc1nc2ccccc2n1C(=O)/C=C/c1ccc(OC)c(OC)c1 | -7.9 | 24.6 | nt | -0.2 | -0.5
COc1ccc(CNC(=O)c2c(N)n(CCCN3CCOCC3)c3nc4ccccc4nc23)cc1 | 39.2* | -73.2 | -0.6 | 32.5* | -34.6
COc1cc(-c2nnc(COC(=O)c3cc(C)nc4ccc(C)cc34)o2)cc(OC)c1OC | 27.4* | -37.2 | -1.0 | 0.5 | -24.5
Cc1ccc(-c2cc(C(F)(F)F)c(C#N)c(SCCC#N)n2)o1 | 17.3* | -26.6 | -4.1 | 7.0 | -6.9
Cc1ccc(S(=O)(=O)C(C#N)c2nc3ccccc3nc2N2CC(C)OC(C)C2)cc1C (configuration not stated) | -7.3 | 1.2 | -0.3 | -1.3 | 0.2
Cc1ccc(S(=O)(=O)N(C)C)cc1NC(=O)c1cncc(Br)c1 | nt | nt | -6.6 | 0.2 | -2.7
N#C/C(=C\c1ccc([N+](=O)[O-])o1)c1nc2ccccc2[nH]1 | nt | nt | -2.8 | 0.4 | 18.6
Cc1ccc(C)c(N2CCN(C(=O)CCCN3C(=S)NC(C)(C)CC3C)CC2)c1 (configuration not stated) | nt | nt | -9.4 | -0.1 | 1.1
Cc1nc(CCNC(=O)Cc2ccc(Cl)cc2)cs1 | 33.9* | 10.0 | -0.3 | -2.5 | 12.8
CSc1ccccc1N=CC1=C(O)CC(C)(C)CC1=O | -4.2 | 21.7 | nt | -1.4 | 35.6*
O=C(N/N=C/c1c[nH]c2ccccc12)c1[nH]c2ccc(Br)cc2c1-c1ccccc1 | nt | nt | 22.1 | 8.1* | 13.3
CCCc1nc2ccccc2c(C(=O)OCC(=O)Nc2cccc(S(=O)(=O)N3CCOCC3)c2)c1CC | 19.2* | -9.8 | nt | -1.0 | 9.3
CCn1c2ccccc2c2nc3ccccc3nc21 | 18.9* | -36.5 | -0.3 | 1.1 | -4.2
CCOC(=O)c1sc2nc(C3CC3)cc(-c3ccc(F)cc3)c2c1N | 37.6* | -16.4 | -1.4 | -1.1 | -6.9
SMILES | S1P2 ag | S1P2 antag | Phagocytosis inh | GALR2 agonist | GALR2 antag
Cc1nc(Cl)sc1C(=O)Nc1cccc(Cl)c1C | nt | nt | -5.8 | -0.9 | -5.6
COc1ccc(/C=N/NC(=O)CNc2n[nH]c(=O)[nH]c2=O)cc1OC | nt | nt | 96.9*[artifact] | -0.1 | 0.2
Cc1cc(NC(=O)CCS(=O)(=O)c2nc(-c3ccccc3)cc(C(F)(F)F)n2)no1 | nt | nt | -2.1 | nt | nt
COc1ccc(C2=NOC(CN3C(=O)c4ccccc4S3(=O)=O)C2)cc1 (configuration not stated) | -7.4 | -5.2 | 37.5* | -3.4 | 9.0
CC(O)C1C(=O)OC2(C)CC(C)(C)NC(=S)N12 (configuration not stated) | 44.0* | -2.5 | nt | -2.9 | 24.1
O=C1C2C3C=CC(CO)(O3)C2C(=O)N1c1ccccc1-c1ccccc1 (configuration not stated) | nt | nt | -0.6 | -0.9 | 75.6*
O=C(c1cccn(Cc2ccc(Cl)c(Cl)c2)c1=O)N1CCOCC1 | -5.9 | 6.5 | nt | -3.7 | 12.6
